From ChEMBL document CHEMBL3988442, “University of Dundee, Small-Polar-MMV Screening Library” (2021)

What follows are compounds tested against AMP-activated protein kinase, AMPK (Homo sapiens) (UniProt P54646+O43741+P54619+Q9UGJ0+Q9Y478+Q13131+Q9UGI9) (assay: AMP-dependent Kinase enzyme assay. An in vitro enzyme assay that detects ADP turnover that is directly proportional to AMPK activity. This uses naive AMPK that is activated during the assay with MK-8722). Conditions: 30 µM.
Type: functional
Parameters: scale not given: direction of the effect not stated beside the values
`CCC(C)c1csc(NC(=O)Cc2csc(-c3nnc[nH]3)n2)n1` (centres undefined) showed a Percent Effect of 10.5%. Compound `O=C(Cn1cc(Cl)cn1)N1CCNC1=O` has a Percent Effect of -8.6%. For `CN(Cc1ccsc1)C(=O)c1nc(N2CCCCC2)ncc1Cl`, the Percent Effect was 0.035%. With `COC[C@]1(O)CCN(c2cc(OC)ncn2)CC1(C)C` the Percent Effect was 20.7%. Work on `O=C(CCn1cccn1)NCCOc1ncc(Cl)cc1Cl` yielded a Percent Effect of 2.54%. `CCn1cc(CN(C)Cc2cnn(-c3ccc(F)cc3)c2)cn1` showed a Percent Effect of 13.6%. `CC(C)c1nc(CN2CCN(C(=O)OC(C)(C)C)C(C)C2)no1` (centres undefined) showed a Percent Effect of 1.33%. In the case of `COc1ccc(-c2cnc(CN(CC(N)=O)C3CCCC3)o2)cc1`, the Percent Effect is reported as -2.59%. Compound `Cc1noc(C)c1C(=O)N1CCC(c2cc3cnccc3[nH]2)CC1` has a Percent Effect of 16.4%. For `CCc1nsc(N2CCCN(CC(=O)N(C)C3CC3)CC2)n1`, the Percent Effect was 7.28%. `O=C(C1CCOC1)N1CCN(CC(F)(F)F)c2ccccc21` (centres undefined) showed a Percent Effect of 11.6%. `CO[C@H]1C[C@@H](O)C12CCN(C(=O)NCc1ccco1)CC2` was tested, and the Percent Effect was -2.57%. For `COc1cnc(N2CC(N3CCOCC3)C2)nc1-c1ccnn1C`, the Percent Effect was -7.62%. For `O=C1CCC2(CCNCC2)CN1Cc1nnc2ccccn12`, the Percent Effect was 8.07%. In the case of `O=C(c1coc(COc2ccccc2F)n1)N1CCCO1`, the Percent Effect is reported as 6.72%. For `CCn1cnnc1CNC(=O)c1ccc(Br)cc1F`, the Percent Effect was -10.5%. `Cc1cnn(CCNCC(=O)N2CCN(c3ccccc3)CC2)c1` gave a Percent Effect of -5.8%. Work on `CCc1cc(NCCCNS(C)(=O)=O)nc(-c2ccncc2)n1` yielded a Percent Effect of -3.23%. In the case of `Cc1cccc(C)c1Nc1noc2c1CN(C(=O)c1ccnn1C)CC2`, the Percent Effect is reported as 9.88%. `COCCC(=O)Nc1nc2c(OC)cc(F)cc2s1` showed a Percent Effect of -1.47%. For `Cc1cc(C)n(CCCN(C)c2cc(N(C)C)ncn2)n1`, the Percent Effect was 0.376%. In the case of `Cc1cnccc1CNCc1ccc(OC23CCCN(CC2)C3)cc1` (centres undefined), the Percent Effect is reported as -10.2%. In the case of `c1ccc(CCN2CCCC2c2cccc(Nc3nccs3)n2)cc1` (centres undefined), the Percent Effect is reported as 3.49%. `COc1cccc(OCC2CCCN(c3cc(C(N)=O)ccn3)C2)c1` (centres undefined) showed a Percent Effect of 4.97%. For `COc1ccc(Br)c(NC(=O)NCc2ncnn2C)c1`, the Percent Effect was -1.33%. `COc1ccc(C2(C(=O)N3C[C@@H](C(=O)O)[C@H](C(C)C)C3)CC2)cc1` showed a Percent Effect of 2.55%. In the case of `O=C(NCCS(=O)(=O)N1CCN(c2ncccn2)CC1)C1CCCC1`, the Percent Effect is reported as -1.53%. For `COc1ccc(C(=O)NCc2ccco2)nn1`, the Percent Effect was -4.45%. `COc1ccc(N2CCN(Cc3nc(CSC)no3)CC2=O)cc1` showed a Percent Effect of 1.27%. `CCC(CNC(=O)c1cccc(S(=O)(=O)NC)c1)N1CCCC1` (centres undefined) was tested, and the Percent Effect was 0.599%. With `CC(C(N)=O)N1CCN(c2ncc(Cl)cn2)CC1` (centres undefined) the Percent Effect was -1.99%. In the case of `Cc1noc(CCCC(=O)N2CCNC(=O)C2)n1`, the Percent Effect is reported as -2.32%. `CN(CCCC1CCCO1)C(=O)c1cccc(C#N)c1` (centres undefined) gave a Percent Effect of 10.9%. For `CC(C)N(C)S(=O)(=O)c1ccc2c(c1)CCN(C(=O)c1cccnn1)C2`, the Percent Effect was -25.3%. Compound `CCN(Cc1cnn(CC)c1)Cc1c(Cl)cncc1Cl` has a Percent Effect of 6.24%. `CCN(CC(=O)NC)C(=O)c1csc(Cc2ccccc2)n1` gave a Percent Effect of -5.87%. With `O=C1CCC2(CCCN(CCn3cc(Cl)cn3)C2)CN1C1CCCC1` (centres undefined) the Percent Effect was 14.4%. `FC(F)(F)c1csc(N2CCN(Cc3ccccn3)CC2)n1` was tested, and the Percent Effect was 7.24%. `Cc1ccc(S(=O)(=O)N(C)CC(C)O)c(F)c1` (centres undefined) was tested, and the Percent Effect was 8.59%.
